# Source: the supplement of paper PMC6411743
# ± gives the standard deviation of the averaged measurements. About 6,200 targets were measured; listed, in parts, are those with the largest changes and a random draw of the rest.
# Experiments:
# Assay in all cases: NP40-soluble protein abundance relative to vehicle (solubility fold change) (ratio); higher = more soluble protein in presence of AMP-PNP
# [1] = molecular target: T1, D6R9V8|Q9UKY7 (UniProt Q9UKY7)
# T1 sequence (whole entry): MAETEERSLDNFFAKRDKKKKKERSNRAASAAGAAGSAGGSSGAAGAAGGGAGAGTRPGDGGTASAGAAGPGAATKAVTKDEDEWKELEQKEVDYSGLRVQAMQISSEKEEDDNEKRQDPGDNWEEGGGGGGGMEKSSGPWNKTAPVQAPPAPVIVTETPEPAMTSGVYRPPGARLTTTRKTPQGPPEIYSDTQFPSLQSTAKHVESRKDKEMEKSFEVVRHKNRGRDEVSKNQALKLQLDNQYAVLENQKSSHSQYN
# How it was run: (§1)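 Across three independent experiments, values are fold changes against the detergent-processed vehicle for each replicate, based on vsn-normalised intensities. The samples were Jurkat crude lysate treated with eight concentrations (0.1 to 10 mM) for 10 min at room temperature and then 3 min at 37 °C. Lysate was solubilised with 0.8% NP40 and benzonase, ultracentrifuged, and the supernatant analysed by TMT-labelled LC-MS/MS.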
# [2] = molecular target: T2, E9PNW4|E9PR17|P13987 (UniProt P13987)
# T2 sequence (whole entry): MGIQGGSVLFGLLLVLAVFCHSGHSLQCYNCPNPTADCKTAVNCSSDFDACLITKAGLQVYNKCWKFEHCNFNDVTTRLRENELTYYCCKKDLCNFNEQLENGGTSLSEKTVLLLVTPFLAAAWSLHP
# How it was run: as §1
# [3] = molecular target: T3, UniProt O43861|O43861-2
# T3 sequence (whole entry): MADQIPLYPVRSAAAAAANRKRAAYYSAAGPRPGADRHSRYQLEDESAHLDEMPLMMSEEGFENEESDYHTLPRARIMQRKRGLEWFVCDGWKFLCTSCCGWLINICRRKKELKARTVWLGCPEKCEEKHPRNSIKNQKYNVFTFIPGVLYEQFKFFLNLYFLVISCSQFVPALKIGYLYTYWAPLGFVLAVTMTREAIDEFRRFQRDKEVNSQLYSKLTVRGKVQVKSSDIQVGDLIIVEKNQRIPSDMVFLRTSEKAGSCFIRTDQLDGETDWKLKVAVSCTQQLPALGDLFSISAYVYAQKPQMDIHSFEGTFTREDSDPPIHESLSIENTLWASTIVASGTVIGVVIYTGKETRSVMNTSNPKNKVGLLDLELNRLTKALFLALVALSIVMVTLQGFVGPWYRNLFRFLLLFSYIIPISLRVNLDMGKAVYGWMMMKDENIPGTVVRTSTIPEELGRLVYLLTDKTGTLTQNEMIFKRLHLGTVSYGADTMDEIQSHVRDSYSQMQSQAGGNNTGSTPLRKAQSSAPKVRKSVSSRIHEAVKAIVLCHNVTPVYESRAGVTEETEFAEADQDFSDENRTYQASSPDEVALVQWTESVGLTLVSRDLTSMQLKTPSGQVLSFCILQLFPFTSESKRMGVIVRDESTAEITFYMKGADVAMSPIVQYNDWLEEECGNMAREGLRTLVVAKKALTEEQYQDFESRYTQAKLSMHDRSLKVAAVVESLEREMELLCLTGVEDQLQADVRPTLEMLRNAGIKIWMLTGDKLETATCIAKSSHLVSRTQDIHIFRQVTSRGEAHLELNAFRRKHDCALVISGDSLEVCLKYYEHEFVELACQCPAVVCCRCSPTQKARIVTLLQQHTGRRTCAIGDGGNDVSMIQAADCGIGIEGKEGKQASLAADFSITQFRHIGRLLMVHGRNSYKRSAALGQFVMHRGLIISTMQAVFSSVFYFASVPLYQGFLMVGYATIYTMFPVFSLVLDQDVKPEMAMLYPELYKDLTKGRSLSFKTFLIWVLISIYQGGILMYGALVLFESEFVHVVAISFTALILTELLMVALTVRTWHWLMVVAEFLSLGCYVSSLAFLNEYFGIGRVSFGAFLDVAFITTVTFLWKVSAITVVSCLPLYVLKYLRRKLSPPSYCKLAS
# How it was run: as §1
# [4] = molecular target: T4, ZW10 (UniProt O43264)
# T4 sequence (whole entry): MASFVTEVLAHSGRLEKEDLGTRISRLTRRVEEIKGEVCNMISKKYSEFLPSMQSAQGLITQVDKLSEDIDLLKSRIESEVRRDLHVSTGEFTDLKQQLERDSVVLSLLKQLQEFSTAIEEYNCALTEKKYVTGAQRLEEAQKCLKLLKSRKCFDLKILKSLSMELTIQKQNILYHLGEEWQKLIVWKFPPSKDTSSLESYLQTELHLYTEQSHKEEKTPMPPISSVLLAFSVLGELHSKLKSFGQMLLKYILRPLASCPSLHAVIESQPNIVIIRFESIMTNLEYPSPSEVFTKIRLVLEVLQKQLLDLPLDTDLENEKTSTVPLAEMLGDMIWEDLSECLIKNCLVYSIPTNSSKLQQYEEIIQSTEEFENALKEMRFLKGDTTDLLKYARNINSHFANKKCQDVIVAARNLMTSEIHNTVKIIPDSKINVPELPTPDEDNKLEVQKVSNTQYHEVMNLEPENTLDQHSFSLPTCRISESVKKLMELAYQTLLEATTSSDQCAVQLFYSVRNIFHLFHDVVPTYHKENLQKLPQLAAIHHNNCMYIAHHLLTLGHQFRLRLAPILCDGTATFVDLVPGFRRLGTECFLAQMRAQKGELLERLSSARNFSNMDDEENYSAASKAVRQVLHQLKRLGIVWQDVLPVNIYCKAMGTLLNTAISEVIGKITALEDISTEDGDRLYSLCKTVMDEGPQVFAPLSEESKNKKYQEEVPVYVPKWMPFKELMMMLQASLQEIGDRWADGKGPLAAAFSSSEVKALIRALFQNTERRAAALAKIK
# How it was run: as §1
smiles,measurement,setting,value
Nc1ncnc2c1ncn2[C@@H]1O[C@H](COP(=O)(O)OP(=O)(O)NP(=O)(O)O)[C@@H](O)[C@H]1O [adenylyl imidodiphosphate],NP40-soluble protein abundance,[1]; concentration: 1mM,1.03 ± 0.021
same,NP40-soluble protein abundance,[1]; concentration: 2mM,1.09 ± 0.089
same,NP40-soluble protein abundance,[1]; concentration: 4mM,1.03 ± 0.034
same,NP40-soluble protein abundance,[1]; concentration: 6mM,1.04 ± 0.034
same,NP40-soluble protein abundance,[1]; concentration: 8mM,0.993 ± 0.028
same,NP40-soluble protein abundance,[1]; concentration: 10mM,1.05 ± 0.07
same,NP40-soluble protein abundance,[2]; concentration: 1mM,1.05 ± 0.053
same,NP40-soluble protein abundance,[2]; concentration: 2mM,1.11 ± 0.13
same,NP40-soluble protein abundance,[2]; concentration: 4mM,1.03 ± 0.049
same,NP40-soluble protein abundance,[2]; concentration: 6mM,1.07 ± 0.051
same,NP40-soluble protein abundance,[2]; concentration: 8mM,1.1 ± 0.015
same,NP40-soluble protein abundance,[2]; concentration: 10mM,1.06 ± 0.03
same,NP40-soluble protein abundance,[3]; concentration: 1mM,1.01 ± 0.022
same,NP40-soluble protein abundance,[3]; concentration: 2mM,1 ± 0.012
same,NP40-soluble protein abundance,[3]; concentration: 4mM,1.01 ± 0.025
same,NP40-soluble protein abundance,[3]; concentration: 6mM,0.986 ± 0.013
same,NP40-soluble protein abundance,[3]; concentration: 8mM,1 ± 0.041
same,NP40-soluble protein abundance,[3]; concentration: 10mM,1.024 ± 0.0049
same,NP40-soluble protein abundance,[4]; concentration: 1mM,0.994 ± 0.031
same,NP40-soluble protein abundance,[4]; concentration: 2mM,0.974 ± 0.043
same,NP40-soluble protein abundance,[4]; concentration: 4mM,0.977 ± 0.047
same,NP40-soluble protein abundance,[4]; concentration: 6mM,0.936 ± 0.064
same,NP40-soluble protein abundance,[4]; concentration: 8mM,0.919 ± 0.081
same,NP40-soluble protein abundance,[4]; concentration: 10mM,0.941 ± 0.07
